Assay outcomes (PubChem)
HttQ103 aggreg – qHTS Multiplex Assay to Identify Dual Action Probes in a Cell Model of Huntington: Aggregate Formation (GFP); PC12 HttQ103-GFP aggregates, Acumen cytometry, 40 h; Potency, µM (series often up to 46.1 µM), inactives show at the top dose activity change, negative = inhibition, actives largely listed as inhibitors; hit rate 1.1% among 220,000; active = well fitted curve in the direction sought with a large enough effect; inconclusive = small, poorly fitted or top-dose-only effect, or another doubt; inactive = no such curve, though single readings can be large; an effect the other way counts as inactive or inconclusive; also: potency is read from the fitted curve at half-maximal effect; % is scaled to controls: 0 for no effect and ±100 for the full control effect; nearly all actives have a fitted effect of over 60% in size
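PC12 cells stably carrying ecdysone-inducible HTT exon 1 Q103–GFP were induced with tebufenozide (100 nM final) and treated with library compounds in titration. GFP aggregates in lysates were counted by laser scanning cytometry.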
ALDH1A1 inh – qHTS Assay for Inhibitors of Aldehyde Dehydrogenase 1 (ALDH1A1); Purified ALDH1A1, NADH fluorescence, propionaldehyde substrate; Aldehyde dehydrogenase 1A1 (Homo sapiens), P00352; Potency, µM (doses to about 75.3 µM), without a hit: at the top dose activity, negative = inhibition, most hits filed as inhibitors; AID 1030, 2008; hit rate 7.3% among 220,000;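 also: potency is read from the fitted curve at half-maximal effect; plate controls were no enzyme wells and a reference inhibitor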
Target sequence (P00352 whole entry, looked up): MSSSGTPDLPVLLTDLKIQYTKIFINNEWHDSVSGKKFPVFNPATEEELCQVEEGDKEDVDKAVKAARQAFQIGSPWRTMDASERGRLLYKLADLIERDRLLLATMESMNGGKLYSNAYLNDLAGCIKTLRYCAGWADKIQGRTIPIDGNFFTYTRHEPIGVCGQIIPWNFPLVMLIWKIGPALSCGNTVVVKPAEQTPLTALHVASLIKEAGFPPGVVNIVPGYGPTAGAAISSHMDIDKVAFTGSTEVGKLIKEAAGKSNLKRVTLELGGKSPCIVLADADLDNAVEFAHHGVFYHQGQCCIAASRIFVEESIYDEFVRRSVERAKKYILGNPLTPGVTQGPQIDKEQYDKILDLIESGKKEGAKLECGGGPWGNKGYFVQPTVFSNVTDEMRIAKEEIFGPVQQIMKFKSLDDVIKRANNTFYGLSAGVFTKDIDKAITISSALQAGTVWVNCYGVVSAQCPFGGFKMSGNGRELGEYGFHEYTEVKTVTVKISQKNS
PNC inhibitor – High Content Assay for Compounds that inhibit the Assembly of the Perinucleolar Compartment | PC3M PTB-GFP, PNC prevalence imaging, 16 h; hits give low values | activity change (PNC), negative = inhibition, % at 10 µM | hit rate 3.1% among 140,000 | AID 2417, 2010;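 active = readout at or below -70, meaning at least 70% loss of cells showing the perinucleolar compartment, a nuclear body marking cancer cells; inconclusive = readout between -30 and a set limit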;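 also: plate controls were DMSO wells for no effect and camptothecin positive control wells for full effect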
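Compounds are pinned in duplicate onto adhered PC3M cells stably expressing GFP-tagged PTB and incubated 16 h at 37 C. Cells are then fixed, nuclei stained with Hoechst, and PNC-positive cells counted.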
GoLoco inh red – qHTS Assay for Inhibitors of RGS12 GoLoco Motif Activity (Red Fluorophore) | Guanine nucleotide-binding protein G(i) subunit alpha-1 (Homo sapiens), P63096 | Gai1:RGS12 GoLoco peptide FP, rhodamine, 10 min | Potency, µM (highest dose often 61.6 µM), for the others: at the highest dose activity, negative = inhibition, actives largely listed as inhibitors | hit rate 0.44% among 230,000; active = well fitted inhibition curve with a large enough effect, not every such curve was filed as active; inactive = no such curve, though single readings can be large or run the other way; also: potency is read from the fitted curve at half-maximal effect; % is scaled to controls: 0 for no effect and ±100 for the full control effect; nearly all actives have a fitted effect of over 30% in size
HPGD block – qHTS Assay for Inhibitors of HPGD (15-Hydroxyprostaglandin Dehydrogenase); purified HPGD, NADH fluorescence kinetic, PGE2 substrate; hit rate 4.3% among 150,000; AID 894, 2007; Potency, µM, without a hit: at the top dose activity change, negative = inhibition, most hits filed as inhibitors; also: potency is read from the fitted curve at half-maximal effect; % is scaled to controls: 0 for no effect and ±100 for the full control effect
Target sequence (P15428 whole entry, looked up): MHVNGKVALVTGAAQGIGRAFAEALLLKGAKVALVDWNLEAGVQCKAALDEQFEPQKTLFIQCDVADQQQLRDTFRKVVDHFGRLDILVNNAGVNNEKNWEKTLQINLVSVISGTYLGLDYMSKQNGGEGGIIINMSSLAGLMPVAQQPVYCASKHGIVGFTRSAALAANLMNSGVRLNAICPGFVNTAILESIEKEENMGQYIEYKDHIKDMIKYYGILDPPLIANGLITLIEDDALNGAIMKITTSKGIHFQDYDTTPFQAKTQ
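20 nM HPGD preincubated 15 min at room temperature with compound in 50 mM Tris-HCl pH 8, 0.01% Tween 20. Started with 1 mM NAD+ and 30 uM prostaglandin E2; NADH fluorescence (360/450 nm) read 5 times over 30-s intervals, last minus first.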
HTT ATP protect – qHTS Multiplex Assay to Identify Dual Action Probes in a Cell Model of Huntington: Cytoprotection (ATP); PC12 HTT-Q103 induced, cytoprotection, ATP luminescence, 40 h; AID 1471, 2008; hit rate 0.14% among 230,000; Potency, µM (top dose mostly 56.4 µM), for the others: cytoprotection (ATP increase), most hits filed as activators; active = well fitted curve in the direction sought with a large enough effect; inconclusive = small, poorly fitted or top-dose-only effect, or another doubt; inactive = no such curve, though single readings can be large; an effect the other way counts as inactive or inconclusive; also: potency is read from the fitted curve at half-maximal effect; % of control where 0% means no effect; nearly all actives have a fitted effect of over 45% in size
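Huntington model: PC12 line, ecdysone-inducible HTTQ103 exon1–GFP, tebufenozide 100 nM. Test articles in a dose series. Endpoint luminescence from cellular ATP.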
Starred values were filed as active, the others as inactive; ? = inconclusive; . = not tested or not shown; [ ] = another dose, or the depositor's remark. This is a sample that favours compounds with a hit; in the whole collection about 11% have one here. Unless noted, calls follow the shape of the dose curve; as a rule, active = well fitted inhibition curve with a large enough effect (not every such curve was filed as active); inconclusive = small, poorly fitted or top-dose-only effect, or another doubt; inactive = no such curve, though single readings can be large or run the other way.

SMILES	HttQ103 aggreg	ALDH1A1 inh	PNC inhibitor	GoLoco inh red	HPGD block	HTT ATP protect
ClCC1=Nc2cccc3cccc(c23)N1	-10.3%[9.22 µM]	.	.	-5.3%	.	12.0%[10 µM]
CC(Oc1ccc(Br)cc1)c1nc2c3ccccc3nc(=S)n2[nH]1 (stereo not drawn)	8.91µM*	0.3%	.	4.6%	.	-70.3%
O=C(C[N+]1(CC#Cc2ccccc2)CCOCC1)c1ccccc1	10.7%	4.47µM*	.	6.0%	.	4.1%
COc1ccc(C(=O)NNC(=O)CN2CCN(c3nc(-c4ccccc4)cs3)CC2)cc1	18.6%	-3.3%	113.4	10.7%	-17.6%	23.5%[10 µM]
C[C@H](NC(=O)[C@@H]1C[C@H]1[C@@H](NC(=O)OCc1ccccc1)c1ccccc1)c1ccccc1	.	2.3%	.	-4.7%	-2.7%	-6.2%
COc1ccc(C(=O)/C=C/N(C)C)cc1	21.9%	7.94µM*	-80.4*	-16.3%	25.1µM*	-21.4%[10 µM]
CC(=O)c1cccc(NC(=O)Nc2cccnc2)c1	7.94µM*	?	-1.7	5.4%	-4.8%	10.1%[0.074 µM]
CC(C)=CCn1cnc2c1c(=O)n(C)c(=O)n2C	.	2.6%	.	0.8%	-2.6%	-25.9%
CCn1c(SCC(=O)c2ccc(F)cc2)nnc1-c1ccoc1C	-6.0%	22.4µM*	?	-3.7%	?	-6.1%[10 µM]
COc1ccc(C(=S)NCS(=O)(=O)c2ccc(C)cc2)cc1	8.1%	22.4µM*	-23.5	-15.9%	25.1µM*	.
COC(=O)c1ccc(C(NC(=O)OCc2ccccc2)/C(F)=C/[C@@H](C)C(=O)NCCN2CCOCC2)cc1 (stereo partly drawn)	.	-12.2%	.	-14.2%	-10.4%	-14.9%
Nc1nc(N)nc(-c2ccc(Cl)cc2)n1	-4.7%[9.22 µM]	13.5%	6.3	-7.6%	-6.7%	-21.2%
C=CCOC(=O)/C(=C/c1cccc2ccccc12)NC(=O)c1ccccc1	-7.0%	?	-5.1	-17.0%	-22.1%	13.7%[10 µM]
CC(C)(C)NC(=O)Cn1c(SCC(=O)N2CCCCCC2)nc2ccccc21	17.7%	?	-92.3*	1.4%	-17.6%	18.1%[10 µM]
COc1cccc(/C=C(/C#N)c2ccc(Cl)cc2)c1OCc1cccc(C(=O)O)c1	-1.6%	-7.6%	.	7.3%	.	-51.2%
CCCCn1c(O)c(N=NC(=O)c2ccccc2NS(=O)(=O)c2cccs2)c2ccccc21	-7.6%	11.2µM*	48.3	-6.9%	-12.8%	12.3%[10 µM]
Cc1ccc(S(=O)(=O)Cc2ccc(C(=O)N3CCCC3)o2)cc1	-15.8%	-13.5%	-86.6*	-0.4%	2.4%	13.9%
OCC1(O)OC[C@@H](O)[C@H]1O (stereo partly drawn)	15.2%[9.22 µM]	.	.	-10.9%	.	37.4%[10 µM]
CCCOC(=O)c1ccc(N)cc1	10.0%	.	.	.	.	-31.9%
COc1cccc(C(=O)/C=C/Nc2cc(C)ccc2O)c1	?	25.1µM*	11.9	-19.2%	?	-30.9%
CCN(CC)C(=O)CSc1nc(C)cc(-c2cccs2)c1C#N	1.2%	12.6µM*	?	15.8%	-28.1%	-30.1%
CC(C)CO/N=C1/C[C@@H](O)[C@@H](O)[C@@H]2[C@@H]3C(=O)N(Cc4ccccc4)C(=O)[C@H]3CC[C@@H]12	.	9.3%[13.5 µM]	.	.	.	2.82µM*
CCOc1ccc(NCC(=O)Nc2ccc(C)cc2C)cc1	3.7%	1.78µM*	20.3	7.7%	-2.9%	2.1%
Cc1ccc(N(C(=O)C2CCC(=O)N2)C2(C(=O)NC3CCCC3)CCCCC2)cc1 (stereo not drawn)	13.3%	-6.2%	-14.4	-3.5%	5.8%	4.2%
N=C1C(c2nc(-c3ccc(Cl)cc3)cs2)=C(O)CN1NC(=O)c1ccc(O)cc1	1.6%[9.22 µM]	.	.	14.3%	.	0.5%[10 µM]
SMILES	HttQ103 aggreg	ALDH1A1 inh	PNC inhibitor	GoLoco inh red	HPGD block	HTT ATP protect
COC(=O)c1sc(NC(=O)CSc2nncs2)c(C(=O)OC)c1C	-28.8%	?	19.1	145.5%	2.82µM*	-5.3%
O=S(=O)(Nc1ccc(N=Nc2ccc(O)c3ccccc23)cc1)c1ccccc1	-15.6%	-0.6%	?	113.9%	31.6µM*	-7.5%[10 µM]
O=C(O)c1cccc(N2C(=O)C3CC=C(Cl)CC3C2=O)c1 (stereo not drawn)	-6.0%	12.7%	50.0	0.2%	-8.1%	-9.4%
COCCCN1CN(Cc2ccccc2)CNC1=S	10.8%	8.91µM*	-92.0*	13.7%	-7.2%	20.4%[10 µM]
Cc1cccc(Nc2nnc(SCC(=O)Nc3ccccc3[N+](=O)[O-])s2)c1C	-5.9%	1.26µM*	65.2	23.3%	?	24.9%[10 µM]
Cc1c(C)n(CC(O)CN2C(=O)c3ccccc3S2(=O)=O)c2ccccc12 (stereo not drawn)	-30.9%	14.1µM*	?	-4.2%	20µM*	5.3%
CCn1c(SCC(=O)NCCc2ccccc2)nnc1-c1cccs1	10.1%	-5.2%	33.3	-0.5%	28.2µM*	-0.2%
COc1ccc(N2C(=O)CC(N3CCN(c4ccc(S(C)(=O)=O)cc4)CC3)C2=O)cc1 (stereo not drawn)	7.6%[1.84 µM]	22.4µM*	24.1	0.4%	-11.6%	9.0%
NCCC[C@@H](CC(=O)N[C@@H]1CCCC[C@H]1C(=O)N[C@H](CC(=O)N[C@@H](CCC(=O)O)CC(=O)O)Cc1ccccc1)NC(=O)C[C@H](Cc1c[nH]c2ccccc12)NC(=O)[C@@H]1CCCC[C@H]1N	.	-6.6%	.	2.3%	-4.8%	-37.2%
CCCCSc1nnc(NC(=O)CCc2ccccc2)s1	-2.1%	-0.9%	-81.0*	6.7%	-8.5%	10.7%
Nc1ncn(C2C[C@H](O)[C@@H](CO)O2)c(=O)n1 (stereo partly drawn)	-3.8%	.	.	4.7%	.	-18.6%
O=C(O)CCCCCCNS(=O)(=O)c1ccccc1	11.5%[9.22 µM]	?	23.5	-3.4%	-16.9%	3.9%
CC(=O)OCC1C2CC[C@H]3C(OCc4ccc(F)cc4C(F)(F)F)OC[C@]4(C)[C@H]3C2=C(CN4C(=O)OC(C)(C)C)[C@H](C)C1COC(C)=O (stereo partly drawn)	.	-8.3%	.	0.9%	-1.4%	-36.7%
COc1cccc(Cn2c(=O)c(CCc3ccccc3)nc3cnc(N4CCOCC4)nc32)c1	.	?	.	24.1%	.	-27.6%
COc1cccc(CNC(=O)c2cc3c(C)nc4ccccc4c3o2)c1	10µM*	5.6%	-18.3	12.7%	-10.0%	-66.5%
COCCOC(=O)c1ccccc1C(=O)OCCOC	.	-59.0%	.	7.7%	-5.7%	-45.1%
CC1=C(C(N)=O)C(c2ccc(C)o2)C(C(N)=O)=C(C)N1	2.7%	39.8µM*	?	-0.9%	-9.7%	-20.3%
FC(F)(F)c1cnc(-c2cnc(-c3cccnc3)nc2)c(Cl)c1	2.1%	5.4%	.	7.2%	.	-27.5%
CCOC(=O)Nc1nnc(-c2ccccc2OC)s1	4.9%	-5.1%	-118.9*	3.8%	?	6.1%[10 µM]
Cc1ccc(N(CC(=O)Nc2ccc3c(c2)OCCO3)S(C)(=O)=O)cc1	15.4%[9.22 µM]	-12.3%	.	36.1%	.	2.2%[10 µM]
